# Test results taken from ChEMBL document CHEMBL4513216, “Probing the Open Global Health Chemical Diversity Library for Multistage-Active Starting Points for Next-Generation Antimalarials” (ACS Infect Dis, 2020).
# The campaign covered roughly 69,000 compounds. About 8,600 (12%) showed an effect of 50% or more. Many of the other results were omitted from the sample, so strong results are more common in it than they were.
# System: Plasmodium berghei
# Assay: Screen against P. berghei liver stage (PbLuc), transformed with Luciferase, at 10uM
# Type: functional, HepG2
# Conditions: tested at 10 uM
row,Compound,INHIBITION [%]
1,Cc1nc(CN2C[C@@H]3CN(C(=O)c4ccco4)C[C@@H]3C2=O)cs1,40.4
2,CSc1ccc(C(=O)C2CCCN(C(=O)CCn3cncn3)C2)cc1 (stereo not drawn),22.2
3,CC(NC(=O)CCCN(C)C)c1cn(-c2ccccc2)nn1 (stereo not drawn),21.8
4,c1cnc(N2CCOCC3(CCCN(c4nncs4)C3)C2)cn1 (stereo not drawn),72
5,CC(C)c1nc(C2CCCN(C(=O)Cn3ccccc3=O)C2)no1 (stereo not drawn),-7.31
6,CN(C)C(=O)CN1C(=O)CCC12CCN(Cc1ccsc1)CC2,17.4
7,O=C1NC2(CCN(Cc3ccccc3Cl)CC2)CC1c1ccccc1 (stereo not drawn),68.4
8,COc1ccccc1C1CCN(c2ccc3cc[nH]c3n2)CC1,88.2
9,Cc1cnn(CCNC(C)c2nnc(-c3ccccc3)o2)c1 (stereo not drawn),54.8
10,Cc1c(CN2CCCC(C(=O)Nc3ccccc3)C2)cc(C#N)n1C (stereo not drawn),74
11,CCc1nnc(CN(CC)C(=O)C2CC(=O)N(CC)C2)o1 (stereo not drawn),39.1
12,O=C(CNC(=O)Nc1cccc(Cl)c1SC(F)F)NC1CC1,29.5
13,COc1ccccc1CN(Cc1nc(C)no1)C1CC1,17.4
14,CN(Cc1nnc2ccccn12)C(=O)CC1CCCCC1,10.7
15,CC(C)Oc1ncnc2c1CCN(Cc1cccs1)CC2,40.7
16,Cc1nc(C2CCCN2CCOCC2CC2)no1 (stereo not drawn),-77.6
17,O=C(c1ccccc1OC1CCCC1)N1CCCC(n2cncn2)C1 (stereo not drawn),49.8
18,Cc1nn(C)c(C)c1CC(=O)N1CCC(Nc2cccnn2)CC1,53.5
19,Nc1cccnc1N1CCC(c2ccccc2)CC1,6.29
20,Cc1nc(-n2nc(-c3cccs3)cc2N)[nH]c(=O)c1C,50.9
21,CCCn1cc(S(=O)(=O)N[C@H]2CN(CC(N)=O)C[C@@H]2C2CC2)cn1,37.7

row,Compound,INHIBITION [%]
1,CNc1nc(N2CCN(Cc3ccsc3)C(CCO)C2)nc2c1CCC2 (stereo not drawn),53.8
2,CC(C)NC1CCCc2nc(-c3ccccc3)ncc21 (stereo not drawn),-36.3
3,COc1cccc(OC)c1C(=O)N1CC(=O)N(C2CCC2)CC(O)C1 (stereo not drawn),4.82
4,Cc1ccc(N2CCC(NCc3cnc(C4CCC4)s3)CC2)nc1,34.7
5,CCC(CO)Nc1nc(C(F)F)nc2ccccc12 (stereo not drawn),8.41
6,O=S(=O)(Nc1cnc(N2CCCC2)nc1)c1ccc(C(F)(F)F)cc1,37.3
7,CSc1[nH]c(=O)c(C(=O)N2CCCC2C2CCCC2)cc1C#N (stereo not drawn),0.672
8,Cc1cccc(CN2CCCC3(CCN(CC4CCCO4)CC3)C2)n1 (stereo not drawn),53
9,CN(C)C(=O)c1ccccc1NC(=O)N[C@@H]1c2ccccc2C[C@@H]1O,48.9
10,COC(=O)[C@H](C)NC(=O)c1nc(C2CC2)n(-c2ccccc2Cl)n1,-20.8
11,Clc1ccccc1CN1CCc2nc(C3CCNCC3)ncc2C1,23.2
12,O=c1[nH]c2ccccc2c2c1CCO2,30.7
13,Cc1cc(C(=O)N2CCN(c3nc4ccccc4s3)CC2)no1,36.8
14,CN(C)Cc1cn(-c2ccccc2C(=O)NCC2CCCCN2C)cn1 (stereo not drawn),29.95
15,COc1cc(-c2n[nH]c(CN)n2)cc(OC)c1OC,-9.21
16,CCn1c(C)cc(C(=O)N2CCC(NC(=O)c3cc(C)no3)CC2)c1C,-7.36
17,Cc1cccc(CN2CCc3onc(Cn4cccc4)c3C2)n1,31.5
18,Cc1cnn(CC2CN(Cc3cccc(C(N)=O)c3)CCO2)c1 (stereo not drawn),16.9
19,CCN(CC)C(CNS(=O)(=O)c1ccc(C(=O)NC)cc1)c1ccco1 (stereo not drawn),12.6
20,Cc1cnn(CC2CN(Cc3nc(C)no3)CCO2)c1 (stereo not drawn),4.71
21,CCOc1ccnc(N2CCCN(c3nc(C4CC4)ns3)CC2)n1,-75.5

row,Compound,INHIBITION [%]
1,Oc1ccc(N(CCc2ccccc2)CCn2cncn2)cc1,44
2,O=C(c1ccccc1)N1CC2(CCNC2)OCc2ccccc21 (stereo not drawn),-0.621
3,CCc1n[nH]c(C2CN(C(=O)c3ccc4c(c3)CCCC4)CCO2)n1 (stereo not drawn),-43.6
4,CCCNc1ncc(CN2CCOC(Cc3cccc(F)c3)C2)cn1 (stereo not drawn),-45
5,Fc1cccc(-c2nc(CN3CCCC3Cn3cccn3)co2)c1 (stereo not drawn),-14.6
6,O=C1[C@@H]2CCN(Cc3ccncc3)C[C@@H]2OCCN1c1ccccc1,55.2
7,c1cnnc(N2CCCC2CNc2ncnc3ccsc23)c1 (stereo not drawn),52.3
8,COc1ccc(CN2CCc3c(CNC(=O)CC#N)nn(C)c3C2)cc1,29.8
9,CC(C)N(C)Cc1cnc2n1CCN(C(=O)NC1CCCC1)C2,34.1
10,O=C(c1cnc(Nc2ccccc2)nc1)N1CCCC2(CCNC2)C1 (stereo not drawn),58.1
11,Cc1ccnc(C2CCN(C(=O)CCn3ncc4ccccc43)C2)n1 (stereo not drawn),5.11
12,O=C(Nc1cc[nH]n1)c1ccc(COCC(F)(F)F)cc1,-17.8
13,O=C(C1CCCO1)N1CCCn2c(nnc2Cn2ccnc2)C1 (stereo not drawn),-12.4
14,CCO[C@@H]1CC[C@H]2[C@H]1OCCN2Cc1ccoc1,35.8
15,CCc1cnc(CN(C)C(C)C(=O)N2CCc3ccccc3C2)s1 (stereo not drawn),62
16,CCN(Cc1ccncc1)c1cc(C2CCNCC2)nc(C)n1,14.6
17,COc1ccccc1OCCN1CCC(N2CCNC2=O)CC1,36.4
18,CCOC(=O)CC(c1cccc(OC)c1OC)c1c(C)[nH][nH]c1=O (stereo not drawn),3.6
19,CSc1cccc(CN(C)C(=O)Cn2ncc(N(C)C)cc2=O)c1,4.64
20,O=C(C[S+]([O-])Cc1c(Cl)cccc1Cl)N1CCc2sccc2C1 (stereo not drawn),50.5
21,CCc1ncncc1C(=O)N1CCCN(Cc2ccc(C#N)cc2)CC1,19.6
